Max response, outcome and Potency data for 17 compounds are collected here from PubChem BioAssay (NCATS).

One assay relates to CRL-7250. The experiment in a line: Cytotoxic Profiling of Annotated Libraries Using Quantitative High-Throughput Screening (AID 1296008). Also: nearly all actives have a fitted effect of over 60% in size. Also: potency is read from the fitted curve at half-maximal effect. As to Max response: % is scaled to controls: 0 for no effect and ±100 for the full control effect. Conditions: Five cell lines viability, CellTiter-Glo ATP luminescence, 48-72 h; max response: stronger effect = lower value. A digest of the protocol: (§1)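 Cytotoxicity was measured as CellTiter-Glo ATP luminescence, read after 10 min at room temperature. Compound treatment of the cells lasted 48 or 72 hr at 37 degrees Celsius in a qHTS format.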
A general note: Cellular ATP, detected with luciferase, serves as a proxy for viable cell number.

For assay [1], the system named is HaCat. Described as above. Conditions: Five cell lines viability, CellTiter-Glo ATP luminescence, 48-72 h; max response: stronger effect = lower value. A digest of the protocol: as §1
Another assay concerns KB-3-1. Described as above. The conditions noted are these: Five cell lines viability, CellTiter-Glo ATP luminescence, 48-72 h; max response: stronger effect = lower value. A digest of the protocol:
as §1

For assay [2], the system named is HACAT. The experiment in a line: qHTS assay to identify novel small-molecules to repurpose for Merkel cell carcinoma treatment (AID 1296009). Also: nearly all actives have a fitted effect of over 60% in size. The conditions noted are these: MCC and control cell lines, CellTiter-Glo viability, 72 h; at 44.8 µM (top of the series) unless noted. In a few lines:
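Cell viability measured by CellTiter-Glo following 72 hr compound treatment at 37 degree celsius, with NPC and MIPE libraries tested in 8- and 11-point concentration series.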
On the technique in general: qHTS replaces the single test concentration by a dilution series.

For the next assay, the system named is C33A. In words: Primary qHTS to identify gynecologic anti-cancer compounds using libraries of approved drugs and bioactive compounds (AID 1345084). Also: % is scaled to controls: 0 for no effect and ±100 for the full control effect; nearly all actives have a fitted effect of over 55% in size. Conditions: Gynecologic cancer cell panel viability, ATPlite luminescence, 48 h; series mostly up to 57.5 µM. A digest of the protocol: (§2)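 Five-concentration response, 48 h; readout is ATP-driven luciferase luminescence.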

The subject of a further assay is CAOV3. The assay is described as above. Conditions: Gynecologic cancer cell panel viability, ATPlite luminescence, 48 h; series mostly up to 57.5 µM. In a few lines:
as §2

The subject of another assay is CASKI. Described as above. Conditions: Gynecologic cancer cell panel viability, ATPlite luminescence, 48 h; series mostly up to 57.5 µM. In a few lines:
as §2

The subject of the next assay is Es-2. The description is as above. The conditions noted are these: Gynecologic cancer cell panel viability, ATPlite luminescence, 48 h; series mostly up to 57.5 µM. In a few lines: as §2
The next assay concerns HeLa. The assay is described as above. Conditions: Gynecologic cancer cell panel viability, ATPlite luminescence, 48 h; series mostly up to 57.5 µM. In a few lines:
as §2

The next assay concerns Hek293T. The description is as above. Conditions: Gynecologic cancer cell panel viability, ATPlite luminescence, 48 h, control line for the selectivity index; series mostly up to 57.5 µM. A digest of the protocol:
as §2

The test system of a further assay is JEG-3. The assay is described as above. Conditions: Gynecologic cancer cell panel viability, ATPlite luminescence, 48 h; series mostly up to 57.5 µM. In a few lines: as §2
The test system of a further assay is OV90. Described as above. The conditions noted are these: Gynecologic cancer cell panel viability, ATPlite luminescence, 48 h; series mostly up to 57.5 µM. In a few lines:
as §2

A further assay deals with PA-1. Described as above. Conditions: Gynecologic cancer cell panel viability, ATPlite luminescence, 48 h; series mostly up to 57.5 µM. In a few lines: as §2

Results filed as inconclusive are left out. Values without a mark were called inactive. The source made the active and inactive calls. Calls follow the shape of the dose curve; as a rule, active = well fitted curve in the direction sought with a large enough effect; inconclusive = small, poorly fitted or top-dose-only effect, or another doubt; inactive = no such curve, though single readings can be large; an effect the other way counts as inactive or inconclusive.

`CCOc1cccc(NC(=O)c2ccc(N3CCCC3)c(C(F)(F)F)c2)c1`: the results for the max response in the assay on CRL-7250 and in the assay with KB-3-1 were -10.4% and -0.259%, respectively. The result in the assay on HaCat [1] and with HACAT [2] was inactive. Also, the Potency result in the assay with C33A, in the assay on CAOV3, with CASKI, in the assay on Es-2, in the assay with HeLa and in the assay on Hek293T was “inactive” throughout. The Potency result in the assay on JEG-3, in the assay on OV90 and in the assay with PA-1 was “inactive” each time.
On to `Cc1[nH]c(/C=C2\C(=O)Nc3cc(-c4ccccc4)ccc32)c(C)c1CCC(=O)O`, for which the max response in the assay with CRL-7250 is -17.7%; with KB-3-1 it was -8.26%. The compound was called inactive in the assay on HaCat [1] and in the assay with HACAT [2]. The Potency entry with C33A, in the assay on JEG-3 and with OV90 was “inactive” in each case.
`CCn1c(N)c(C(=O)NC)c(=O)c2ccc(C#CC(C)(O)COC)nc21` (stereo not drawn): the figures for the max response in the assay with CRL-7250, in the assay on HaCat [1] and with KB-3-1 were -33.6%, -27.4% and 1.64%, respectively. Moreover, the Potency result in the assay on C33A, in the assay on CAOV3, with CASKI, in the assay on Es-2, with HeLa and with Hek293T was “inactive” throughout. Moreover, the Potency entry with JEG-3, in the assay on OV90 and in the assay with PA-1 was “inactive” in each case.
Regarding `Cc1cccc(C#Cc2cc(F)cc(C#N)c2)n1`, the max response is -2.01% with CRL-7250, -1.48% in the assay on HaCat [1] and 2.45% in the assay with KB-3-1. In addition, the Potency result with C33A, with CAOV3, in the assay on CASKI, in the assay on Es-2, in the assay with HeLa and in the assay on Hek293T was “inactive” each time. Further, the Potency result in the assay on JEG-3, in the assay with OV90 and with PA-1 was “inactive” each time.
For `Fc1ccc(-c2nc(-c3c(F)cccc3F)[nH]c2-c2ccncc2)cc1`, the max response in the assay with CRL-7250 is -5.53%; with HaCat [1], -17.9%; in the assay with KB-3-1, 3.89%. The Potency entry in the assay with C33A, in the assay on CAOV3, in the assay with CASKI, with Es-2, in the assay on Hek293T and in the assay with PA-1 was “inactive” each time.
Take `O=C(OC1CN2CCC1CC2)N1CCc2ccccc2C1c1ccccc1` (stereo not drawn): the max response is 0.185% in the assay on CRL-7250 and -9.02% in the assay with KB-3-1. For the same compound, the compound was classed as inactive in the assay on HaCat [1] and in the assay with HACAT [2]. The Potency result in the assay with C33A, in the assay on CAOV3, in the assay with CASKI, with Es-2, in the assay with HeLa and in the assay on Hek293T was “inactive” throughout. For the same compound, the Potency result in the assay with JEG-3 and with PA-1 was “inactive” each time.
As to `Cc1csc(N(C(=O)CSc2ccc(-c3ccccc3)nn2)C2CC2)n1`, the max response in the assay with CRL-7250 was -10.7%; in the assay on KB-3-1, -2.9%. The compound was classed as inactive with HaCat [1] and in the assay on HACAT [2]. Besides, the Potency entry with C33A, in the assay on CAOV3, in the assay on CASKI, in the assay on Es-2, with HeLa and in the assay on Hek293T was “inactive” each time. The Potency result with JEG-3 and with PA-1 was “inactive” each time.
As to `O=C(NCCN1CCC(n2c(=O)[nH]c3ccccc32)CC1)c1ccc2ccccc2c1`, the values for the max response in the assay with CRL-7250, in the assay on HaCat [1] and in the assay with KB-3-1 were 1.03%, -42.4% and -2.44%, respectively. Further, the Potency entry in the assay with C33A, in the assay on CAOV3, with CASKI, in the assay with Es-2, in the assay with HeLa and in the assay on Hek293T was “inactive” each time. For the same compound, the Potency result in the assay on JEG-3 and in the assay on PA-1 was “inactive” throughout.
For the compound `COc1cccc(CN(C(=O)CC(C)(C)C)[C@H]2C[C@H](C(=O)N3CCNCC3)N(Cc3ccc4c(c3)OCO4)C2)c1`, the call in the assay on CRL-7250 and in the assay with KB-3-1 was inactive. Further, the max response in the assay on HaCat [1] was -6.86%. Also, the Potency entry in the assay with C33A, with CAOV3, with CASKI, with Es-2, in the assay on HeLa and in the assay with Hek293T was “inactive” each time. For the same compound, the Potency result in the assay on JEG-3, with OV90 and with PA-1 was “inactive” in each case.
For `Nc1nc2c(ncn2C2OC3COP(=O)(O)OC3C2O)c(=O)[nH]1` (stereo not drawn), the max response with CRL-7250 is -27.3%; with HaCat [1], -25.5%; in the assay on KB-3-1 it was 9.92%. For the same compound, the Potency result in the assay with C33A, in the assay with CAOV3, in the assay with Es-2, with HeLa, in the assay with Hek293T and in the assay with JEG-3 was “inactive” throughout. Moreover, the Potency result in the assay on PA-1 was “inactive”.
Regarding `CCCCCc1ccc(/C=C/C(=O)Nc2cc(Cl)ccc2C(=O)O)cc1`, the results for the max response with CRL-7250, with HaCat [1] and in the assay on KB-3-1 were -6.38%, -35.2% and -3.71%, respectively. In addition, the Potency result with C33A, in the assay on CAOV3, in the assay on CASKI, with Es-2, in the assay on HeLa and in the assay with Hek293T was “inactive” throughout. The Potency result in the assay with JEG-3, with OV90 and with PA-1 was “inactive” in each case.
Regarding `COc1ccc(C(=O)O[C@H]2C=COC=C3C=C4C(=O)N(C)C(=S)C(=O)N4[C@@H]32)cc1Oc1cc(C=O)ccc1O`, the max response in the assay with CRL-7250 is -5.08%. The compound was classed as inactive in the assay on HaCat [1] and with KB-3-1. The outcome with HACAT [2] was “inactive [at 17.4 µM]”. In addition, the Potency result in the assay on C33A, with CASKI, with Es-2, with HeLa, in the assay with Hek293T and in the assay on JEG-3 was “inactive” throughout. In the assay on OV90, the Potency result was “inactive”.
`COc1ccc2cc3c(NC(=O)c4ccco4)nn(C)c3nc2c1`: the max response in the assay on CRL-7250 is -20.9%; in the assay with HaCat [1] it was -26.7%. In addition, the Potency in the assay on KB-3-1 was 13 µM (active). Besides, the Potency result in the assay with C33A, in the assay on CASKI, in the assay on Es-2, in the assay on HeLa, with Hek293T and with JEG-3 was “inactive” each time. For the same compound, the Potency entry in the assay with PA-1 was “inactive”.
Take `O=C(Nc1ccc(-c2ccc(Cl)c(Cl)c2)cc1)C1=C(O)c2ccccc2S(=O)(=O)N1`: the outcome in the assay on CRL-7250 was inactive. The max response is -6.44% in the assay with HaCat [1] and -12.4% in the assay with KB-3-1. Moreover, the Potency entry in the assay on C33A, in the assay on CASKI, in the assay on Es-2, with HeLa, in the assay on JEG-3 and in the assay with OV90 was “inactive” each time.
Take `Cc1c(NC(=O)c2cc3c(s2)CCCC3)cccc1-c1cn(C)c(=O)c(Nc2ccc(C3C(=O)N(C)CCN3C)cc2)n1` (stereo not drawn): the max response with CRL-7250 was -5.13%. Besides, the result with HaCat [1], in the assay with KB-3-1 and in the assay on HACAT [2] was inactive. Besides, the Potency result in the assay with C33A, in the assay on Es-2 and in the assay on Hek293T was “inactive” in each case.
For the compound `CN(C)[C@@H]1CCc2[nH]c3ccc(NC(=O)c4ccc(F)cc4)cc3c2C1`, the max response is -12.5% in the assay with CRL-7250, -11.8% with HaCat [1] and 1.75% in the assay on KB-3-1. For the same compound, the Potency entry in the assay on C33A, in the assay with CAOV3, in the assay on CASKI, in the assay on Es-2, with HeLa and in the assay on Hek293T was “inactive” throughout. Moreover, the Potency entry with JEG-3, in the assay with OV90 and in the assay with PA-1 was “inactive” in each case.
Regarding `CN(C)C(=O)Nc1cc(-c2ccccc2)ccc1N(C)C`, the figures for the max response with CRL-7250, in the assay with HaCat [1] and with KB-3-1 were -26.2%, -16% and -8.42%, respectively. In addition, the Potency result in the assay on C33A, in the assay on CAOV3, in the assay with CASKI, in the assay on Es-2, with HeLa and in the assay on Hek293T was “inactive” each time. In addition, the Potency result in the assay on JEG-3, in the assay on OV90 and with PA-1 was “inactive” in each case.
